Tests used:
[1] = system: Vero E6 infected with SARS-CoV-2; assay: morphology score (similarity to uninfected cells); higher = more like uninfected cells; settings: 24 h
[2] = system: Vero E6 infected with SARS-CoV-2; assay: SARS-CoV-2 infection rate relative to infected DMSO; higher = more infection, active = 60 or less; settings: 24 h

Row | Structure (SMILES) | morphology score [1] | SARS-CoV-2 infection rate [2]
1 | CCCCc1nc2cc(/C=C/C(=O)NO)ccc2n1CCN(CC)CC (10 µM) | -0.146 | 109% (inactive)
2 | N=C(N)c1ccc(/N=N/Nc2ccc(C(=N)N)cc2)cc1 [diminazene-aceturate] (10 µM) | 0.318 | 86% (inactive)
3 | CCCCCCCCNC(=O)/C(C#N)=C/c1cn(CCCN(C)C)c2ccccc12 [dynole-34-2] (10 µM) | 0.659 | 35.5% (active)
4 | CNCC(O)c1ccc(O)c(O)c1 (racemic) [DL-Adrenaline] (10 µM) | 0.188 | 109% (inactive)
5 | CCOc1ccc2nc3cc(N)ccc3c(N)c2c1 [ethacridine-lactate-monohydrate] (10 µM) | 0.0887 | 95.5% (inactive)
6 | Cc1cccc(C)c1NC(=O)/N=C1\CCCN1C [xilobam] (10 µM) | 0.132 | 102% (inactive)
7 | O=C(N[C@H]1CN2CCC1CC2)c1ccc2c(c1)OCCO2 (10 µM) | -0.0253 | 100% (inactive)
8 | O=C1O[C@H]([C@@H](O)CO)C([O-])=C1O.[Na+] [sodium-ascorbate] (10 µM) | 0.159 | 95.5% (inactive)
9 | CN(Cc1ccc(C(C)(C)C)cc1)Cc1cccc2ccccc12 [butenafine] (10 µM) | 0.502 | 71% (inactive)
10 | CC[C@@]1([C@H]2O[C@H]([C@H]3O[C@@](O)(CO)[C@H](C)C[C@@H]3C)C[C@H]2C)CC[C@H]([C@@]2(C)CC[C@]3(C[C@H](O)[C@@H](C)[C@@H]([C@H](C)[C@H](OC)[C@@H](C)C(=O)O)O3)O2)O1 (10 µM) | 0.556 | 39% (active)
